Test results: PubChem BioAssay AID1159580 (chemical genetic matrix, 2015)
In all, about 5,500 compounds went through this assay and about 2,000 (36%) were called active. Inconclusive results (about 18%) are left out. No stated cut-off is given here; in the data, active means normalized growth mostly below about 0.91 (no sharp cut-off); inconclusive means no clear call, values can overlap the other calls; inactive means mostly above about 0.92. Some of the results follow.

Assay: chemical genetic growth profiling, strain panel (AID 1159580);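 further: tested at 20 µM; growth read once vehicle control cultures reached saturation at 30 °C; 1 = growth at the plate median or of vehicle wells; lower values mean less growth of the strain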
Conditions: S. cerevisiae deletion strains, growth OD
[1] = locus YNL153C, strain GIM3, hits give low values

Measured: normalized growth

COc1cc2c(cc1OC)-c1c(oc3c4c(ccc3c1=O)OC(C(C)C)C4)CO2 (configuration not stated)
inactive: locus YAL013W, strain DEP1, hits give low values 1.01 | locus YBR021W, strain FUR4, hits give low values 1.06 | locus YBR229C, strain ROT2, hits give low values 1.01 | locus YCL029C, strain bik1, hits give low values 0.99 | locus YDL035C, strain GPR1, hits give low values 1.05 | locus YDL074C, strain BRE1, hits give low values 1.06 | locus YDL101C, strain DUN1, hits give low values 0.981 | locus YDL134C, strain PPH21, hits give low values 0.983 | locus YDL185W, strain tfp1, hits give low values 0.942 | locus YDL192W, strain arf1, hits give low values 1.01 | locus YDR101C, strain arx1, hits give low values 1.04 | locus YDR162C, strain NBP2, hits give low values 0.978 | locus YDR318W, strain mcm21, hits give low values 0.973 | locus YDR388W, hits give low values 0.982 | locus YDR502C, strain sam2, hits give low values 0.978 | locus YER110C, hits give low values 0.989 | locus YER155C, strain BEM2, hits give low values 0.997 | locus YER167W, strain BCK2, hits give low values 1.01 | locus YGL078C, strain dbp3, hits give low values 0.938 | locus YGL086W, strain mad1, hits give low values 0.983 | locus YGL248W, strain PDE1, hits give low values 0.988 | locus YGR078C, strain PAC10, hits give low values 0.982 | locus YGR135W, strain pre9, hits give low values 0.923 | locus YGR252W, strain gcn5, hits give low values 1.03 | locus YHR079C, strain IRE1 (second series), hits give low values 0.969 | locus YHR094C, strain hxt1, hits give low values 0.979 | locus YHR129C, strain ARP1, hits give low values 1 | locus YHR200W, strain rpn10, hits give low values 0.985 | locus YIL066C, strain RNR3, hits give low values 1.03 | locus YIL073C, strain SPO22, hits give low values 0.942 | locus YIL125W, strain kgd1, hits give low values 0.984 | locus YIR030C, strain dcg1, hits give low values 0.968 | locus YJL095W, strain BCK1, hits give low values 0.965 | locus YJL134W, strain LCB3, hits give low values 1 | locus YJL168C, strain set2, hits give low values 0.979 | locus YJL187C, strain SWE1 (second series), hits give low values 0.974 | locus YJR075W, strain HOC1, hits give low values 0.971 | locus YKL009W, strain mrt4, hits give low values 1.02 | locus YKL068W, hits give low values 0.98 | locus YKL085W, strain MDH1 (second series), hits give low values 0.973 | locus YKL085W, strain MDH1, hits give low values 0.973 | locus YKL190W, strain CNB1, hits give low values 0.992 | locus YKR001C, strain vps1, hits give low values 1.01 | locus YLR039C, strain RIC1, hits give low values 0.998 | locus YLR058C, strain SHM2, hits give low values 1 | locus YLR102C, strain apc9, hits give low values 0.988 | locus YLR268W, strain sec22, hits give low values 1.04 | locus YLR330W, strain CHS5, hits give low values 0.998 | locus YLR342W, strain FKS1 (second series), hits give low values 1.1 | locus YLR371W, strain rom2, hits give low values 0.982 | locus YLR418C, strain cdc73, hits give low values 0.981 | locus YML016C, strain PPZ1, hits give low values 0.989 | locus YML032C, strain rad52, hits give low values 1.01 | locus YML124C, strain tub3, hits give low values 0.971 | locus YMR078C, strain ctf18, hits give low values 0.962 | locus YMR223W, strain ubp8, hits give low values 0.979 | locus YMR263W, strain SAP30, hits give low values 0.984 | locus YMR307W, strain GAS1, hits give low values 1.15 | locus YNL067W, strain RPL9B, hits give low values 0.964 | [1] 0.963 | locus YNL233W, strain BNI4, hits give low values 0.984 | locus YNL250W, strain rad50, hits give low values 0.93 | locus YNL271C, strain bni1, hits give low values 0.958 | locus YNL298W, strain CLA4, hits give low values 0.979 | locus YNL307C, strain MCK1, hits give low values 0.985 | locus YNR052C, strain pop2, hits give low values 0.962 | locus YOL006C, strain TOP1, hits give low values 1.17 | locus YOL012C, strain htz1 0.827 | locus YOL147C, strain pex11, hits give low values 0.973 | locus YOR061W, strain CKA2, hits give low values 1.02 | locus YOR069W, strain VPS5, hits give low values 0.996 | locus YOR136W, strain idh2, hits give low values 0.965 | locus YOR144C, strain elg1, hits give low values 1 | locus YOR184W, strain ser1, hits give low values 1.08 | locus YOR316C, strain cot1, hits give low values 0.97 | locus YPL241C, strain CIN2, hits give low values 0.986 | locus YPR119W, strain clb2, hits give low values 0.966 | locus YPR141C, strain kar3, hits give low values 0.954 | locus YPR163C, strain tif3, hits give low values 0.988 | locus YPR167C, strain met16, hits give low values 0.973 | strain wtn01, hits give low values 1.03

C=C(C)C1Cc2c(ccc3c2OC2COc4cc(OC)c(OC)cc4C2C3=O)O1 (configuration not stated)
inactive: locus YAL040C, strain CLN3, hits give low values 1.07 | locus YCL061C, strain MRC1 (second series), hits give low values 0.98 | locus YDR363W, strain ESC2, hits give low values 0.99 | locus YER002W, strain NOP16, hits give low values 0.992 | [1] 0.942 | locus YNL175C, strain NOP13, hits give low values 0.955 | locus YNL197C, strain WHI3, hits give low values 0.979 | locus YNL224C, strain SQS1, hits give low values 0.964 | locus YNL322C, strain KRE1, hits give low values 0.98 | locus YOR083W, strain WHI5 (second series), hits give low values 0.958 | locus YPL055C, strain LGE1, hits give low values 1.01
